The campaign covered roughly 290,000 compounds. About 27,000 (9.3%) were called active. Only a selection was taken, and actives are over-represented in it overall. Values without a mark were called inactive. Rule as the data show it: active = inhibition mostly above about 28% (no sharp cut-off); inactive = mostly below about 43%.

A short description of the assay: A qHTS for Small Molecule Inhibitors of Shiga Toxin. As to inhibition: 0% is about no effect. To be noted: Vero cells, Shiga toxin protein synthesis inhibition reporter; at 38.7 µM, stronger effect = higher value. (In general: In qHTS, concentration-response curves come from the screen itself.)
Take `CC(C)[C@@H](C(=O)O)N(Cc1cccc(CN([C@H](C(=O)O)C(C)C)S(C)(=O)=O)c1)S(C)(=O)=O`: the inhibition was -4.11%.
As to `CC(C)(C)OC(=O)N/N=C/c1ccc(C(=O)O)cc1`, the inhibition is 51.6% (active).
With `CC(=O)c1c(Nc2ccccc2)sc(C(=O)c2ccccc2)c1C`, the inhibition is -8.12%.
Consider `COC(=O)c1sc(NC(=O)c2csc3c2CCCC3)nc1C`, for which the inhibition was 76.1% (active).
Regarding `Cc1nn(-c2ccc([N+](=O)[O-])cc2)c(N)c1-c1ccccc1`, the inhibition was 86.7% (active).
For `O=C(NCCN1CCOCC1)c1ccc2c(c1)N(Cc1ccc(Cl)cc1)CCS2` the value was -14%; for `COc1ccccc1CSc1ncc(-c2ccc([N+](=O)[O-])cc2)[nH]1`, 54.5% (active).
Turning to `CC(=O)c1ccc(N2CCN(C(=O)C3CCN(S(=O)(=O)c4ccc5c(c4)CC(C)N5C(=O)C4CC4)CC3)CC2)cc1` (centres undefined), the inhibition is 22.9%.
Regarding `Cc1cccc(NC(=O)COc2ccccc2C)n1`, the inhibition was 99.9% (active).
With `Cc1c(Cl)cccc1NC(=O)[C@@]1(CC(=O)O)CC(/C=C/c2ccccc2)=NO1`, the inhibition was 4.14%.
As to `CC(=O)c1cc(C#N)c(SCC(=O)C(C)(C)C)nc1C`, the inhibition is 89.1% (active).
Take `COc1ccc(/C=C(\C#N)C(=O)ONC2=NCCCCC2)cc1`: the inhibition is 20.9%.
For the compound `O=C(Nc1cc(C(F)(F)F)ccc1Cl)c1cc(C2CC2)on1`, the inhibition is -4.26%.
Consider `O=C(O)C1CCCN1S(=O)(=O)c1ccc(Br)cc1` (centres undefined), for which the inhibition was -1.18%.
`C=CCn1c(SCC(N)=O)nnc1-c1cc2c(s1)CCC(CC)C2` (centres undefined): the inhibition was 76.9% (active).
For `COc1cccc(C(O)Cc2nc3ccccc3n2C)c1OC` (centres undefined), the inhibition was 10.7%.
For `O=C(CSc1ccc(/C=N/NC(=O)c2cccc(F)c2)o1)Nc1ccccc1`, the inhibition is 44.3% (active).
With `CN1C(=O)C2(OCCCO2)c2cc(Cl)ccc21`, the inhibition is -14.7%.
Next, `O=C(NCCCN1CCCCC1)C1CC(=O)N(CCc2ccccc2)C1` (centres undefined): -8.56%.
For `COC(=O)c1c(NC(=O)C(=O)N2CCCCC2)sc2c1CC(C)(C)OC2` the value was -9.37%.
As to `CC(=O)Cn1ncc(N2CCOCC2)c(Br)c1=O`, the inhibition was -5.02%.
For `O=C(COc1nsnc1N1CCOCC1)Nc1ccccc1Cl`, the inhibition was 5.96%.
Regarding `O=[N+]([O-])c1ccccc1NCc1ccc(Cl)cc1`, the inhibition was 48.7% (active).
For `CC(=O)c1ccc2c(c1)c1ccccc1n2CC(C)C` the value was -9.15%; for `CC(C)=CCCC1(C)C=Cc2c(ccc3c2[nH]c2cc(O)c(C)cc23)O1` (centres undefined), 23.1%; for `O=C(Nc1cc2ccccc2oc1=O)C1CCCCC1`, 55.5% (active).
As to `COc1ccc(OC)c(/C=C/C(=O)OCC(=O)Nc2ccc3c(c2)OCCO3)c1`, the inhibition is -11%.
Consider `CC(C)c1ccc(S(=O)(=O)N2CCN(C(=O)c3ccc(N4CCCC4)c([N+](=O)[O-])c3)CC2)cc1`, for which the inhibition is 25.8%.
Next, `Cc1cc(C)nc(N/N=C/c2c(C)oc3ccccc23)n1`: 29.2%.
For `CCC(C)[C@H](NC(=O)N1CCn2c1nc1ccccc12)C(=O)NCc1ccc(OC)cc1` (some centres undefined), the inhibition is 13.9%.
Regarding `O=C(Nc1ccccc1)c1ccc(NC(=O)c2cccs2)cc1`, the inhibition is -21.1%.
As to `NC(=O)COc1ccc(NC(=O)c2ccccc2-c2ccccc2)cc1`, the inhibition was -16.2%.
For `O=C1OCCN1C(=O)[C@H]1[C@H](c2ccc(Cl)cc2)C(c2cccc(Cl)c2)=NN1c1ccc(Br)cc1` the value was “inactive”.
Next, `Cc1ccc(C(=O)CSc2ccccc2C(=O)O)cc1`: 39.6%; `COc1ccc2cc(-c3[nH]ncc3CNCCn3nc(C)cc3C)ccc2c1`: 67.7% (active); `CCC(=O)Nc1nc(C)c(C(=O)Nc2cccc(Cl)c2)s1`: 12.8%.
For `O=C(Nc1ccccc1C(=O)O)c1ccc(N2C(=O)C3CC=CCC3C2=O)cc1` (centres undefined) the value was 21.8%; for `CNC(=O)CN1C(=O)NC(c2ccccc2)(c2ccccc2)C1=O`, -7.36%.
As to `COC(=O)c1cc(C)sc1NC(=O)CC1Nc2ccccc2NC1=O` (centres undefined), the inhibition was 46.2%.
Next, `O=C(Nc1nc2ccc([N+](=O)[O-])cc2s1)c1ccncc1`: 35%; `O=C(O)C(c1ccccc1)N1C(=O)/C(=C\c2ccc(-c3cccc(Cl)c3)o2)SC1=S` (centres undefined): -2.95%; `Cc1ccc(C)c(C(=O)N2CCC(n3nccc3NC(=O)C3CC3)CC2)c1`: -24.8%.
As for `C=CCn1c(=NC(=O)c2cccs2)sc2cc(NC(C)=O)ccc21`, the inhibition was 47.4% (active).
In the case of `Cc1c(C)c2ccc(OCC(=O)N3CCC(C(=O)O)CC3)c(C)c2oc1=O`, the inhibition is -1.33%.
Regarding `O=C(CCN1C(=O)[C@@H]2Cc3ccccc3CN2C1=O)NCc1ccccc1`, the inhibition was -1.35%.
`CCCOc1ccc(C(=O)NCCc2ccccc2)cc1`: the inhibition was 39.8%.
As for `Cc1ccc(NC(=O)c2cc(-c3ccc(C)o3)nc3ccccc23)nc1`, the inhibition was -4.51%.
Next, `O=C(N/N=C/c1ccc2c(c1)OCO2)C(=O)N1CCCC1`: 76.5% (active); `Cc1cc(C)nc(NC(=O)/C=C/c2ccc(Cl)cc2)n1`: 41.9%.
Take `CC1CCN(C(=O)c2ccccc2NC(=O)Cc2ccccc2)CC1`: the inhibition is 13.5%.
`Cc1cccc(C(=O)Nc2ccccc2N2CCN(c3ccc(F)cc3)CC2)c1`: the inhibition is -3.83%.
Regarding `Cc1cc(C)c(NC(=O)CSc2nc3ccncc3[nH]2)c(C)c1`, the inhibition is -6.43%.
As to `CCN(CC)CCCNC(=O)c1cc2c(=O)[nH]c3ccc(C)cc3c2s1`, the inhibition was -4.39%.
For the compound `CCCn1nnc2sc3c(c2c1=O)CCC(C)C3` (centres undefined), the inhibition was 90.4% (active).
On to `CC(NC(=O)c1ccco1)c1ccc2c(c1)OCO2` (centres undefined), for which the inhibition is -15.1%.
Turning to `CNC(=O)c1sc(Nc2ccc(OCc3ccccc3)cc2)nc1C`, the inhibition was 43.2%.
Consider `COc1ccccc1-c1nc(SC)n[nH]1`, for which the inhibition was 50.6%.
For `CN(C)/C=C(/C(=O)c1ccc(F)cc1)S(=O)(=O)c1ccc(F)cc1` the value was 58.3%; for `COc1ccc(C(=O)CSc2nccc(=O)[nH]2)cc1`, 11%; for `CN(CC1CCCO1)S(=O)(=O)c1ccc(C(=O)Nc2ccc(F)cc2)cc1` (centres undefined), 11.9%.
As to `O=C1CCCC(O)=C1N=Nc1ccc2ncsc2c1`, the inhibition is 87.8% (active).
For `COc1ccccc1-c1nnc(SCC(=O)Nc2cc(C)on2)o1`, the inhibition is 18.4%.
As for `COc1ccc(CN2C3CCCC2CC(NC(=O)c2cccc(F)c2)C3)cc1` (centres undefined), the inhibition was 14.6%.
`O=C(CCC1CCN(C(=O)c2cccc(Cl)c2F)CC1)Nc1ccccc1`: the inhibition is -32%.
For `O=C(Nc1cccc(NC(=O)c2ccco2)c1)c1cnccn1` the value was 7.98%; for `Cc1nn(C)c(Cl)c1CN1CCC(n2nccc2NC(=O)C2CCCC2)CC1`, -4.44%; for `CCc1[nH]nc(C(=O)N2CCCC(CO)(Cc3ccc(F)cc3F)C2)c1C` (centres undefined), -13.8%.
On to `Cc1c(C(=O)N2CCCc3ccccc32)sc2nc(-c3ccccc3)cn12`, for which the inhibition is 21.5%.
In the case of `COc1ccc(S(=O)(=O)N2CCCC(C(=O)NCCCn3ccnc3)C2)cc1OC` (centres undefined), the inhibition is -5.4%.

A word on the inhibition: it is the change of the read-out against control, counted positive when it falls.

The record behind these values is PubChem BioAssay AID2315 (National Center for Advancing Translational Sciences (NCATS), 2010).
